Hits are enriched below; roughly 8% of the tested compounds scored in any of these assays.
SW480 rereplic: A quantitative high throughput screen for small molecules that induce DNA re-replication in SW480 colon adenocarcinoma cells; SW480 DNA re-replication, Hoechst DNA content imaging, 48 h; Potency, µM (highest dose often 46.1 µM), for the others: at the highest dose re-replication activation, most hits filed as activators; hit rate 1.8% among 340,000; also: % of control where 0% means no effect; nearly all actives have a fitted effect of over 55% in size
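First, 250 cells per well were seeded. Next, compound or vehicle (23 nL) was pinned in, plates sat 48 hr at 37 C. Finally Hoechst was added for 40 min before fluorescence scanning.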
HT1080NT lethal: qHTS for induction of synthetic lethality in tumor cells producing 2HG: qHTS for the HT-1080-NT fibrosarcoma cell line. Potency, µM (top dose mostly 46.1 µM), for the others: top-dose activity, negative = less viability, hits mostly cytotoxic. hit rate 1.6% among 360,000. HT-1080-NT fibrosarcoma viability, CellTiter-Glo ATP luminescence, 48 h. AID 686970, 2013;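 also: NT is the 2HG producing partner of a matched IDH1 knockdown line; 0% = DMSO-treated cells and -100% = media-only wells without cells; nearly all actives have a fitted effect of over 55% in size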
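HT-1080-NT fibrosarcoma cells (2HG-overproducing), 750 cells/well in RPMI with 5% FBS, dosed after 2 h and incubated 48 h at 37C. CellTiter-Glo luminescence normalized to DMSO and no-cell wells; concentration-response curves fitted and classed.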
KB-V1 MDR tox: qHTS assay for MDR1-selective chemotherapeutics: Primary screen using the drug-selected MDR subline cells KB-V1; hit rate 3.4% among 400,000; AID 1347076, 2019; Potency, µM (doses to about 46.1 µM), usual class: cytotoxic; KB-V1 MDR cells viability, CellTiter-Glo, 72 h; also: % is scaled to controls: 0 for no effect and ±100 for the full control effect; nearly all actives have a fitted effect of over 60% in size
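Cytotoxicity via CellTiter-Glo luminescence after 72 h compound exposure at 37 degrees C. Cells: drug-selected KB-V1 line, DMEM phenol-red free plus 10% FBS. Compounds tested at multiple concentrations; normalized data fitted to concentration-effect curves.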
KB-3-1 tox: qHTS assay for MDR1-selective chemotherapeutics: Primary screen using the parental adenocarcinoma cell KB-3-1; Potency, µM (series often up to 46.1 µM), hits mostly cytotoxic; hit rate 1.4% among 400,000; AID 1347075, 2019; KB-3-1 viability, CellTiter-Glo ATP luminescence, 72 h; also: % is scaled to controls: 0 for no effect and ±100 for the full control effect; nearly all actives have a fitted effect of over 60% in size
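Using CellTiter-Glo luminescence, growth of non-resistant KB-3-1 adenocarcinoma cells is assessed 72 h after pin-tool compound addition at 37 °C. Normalized responses across the concentration series yield fitted curves.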
HT1080 IDH1KD tx: qHTS for induction of synthetic lethality in tumor cells producing 2HG: qHTS for the HT-1080-IDH1KD cell line | HT-1080 IDH1 knockdown viability, ATP luminescence, 48 h | Potency, µM (top dose mostly 46.1 µM), without a hit: at the top dose activity, negative = toxicity, usual class: cytotoxic | hit rate 2% among 360,000;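 also: 0% = DMSO wells and -100% = cell-free medium wells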
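After a 2 h attachment period, IDH1KD HT-1080 cells took pin-transferred compound for 48 h at 37 °C; ATP-based luminescence after 10 min room-temperature reagent incubation reported viability.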
MCF10A rereplic: A quantitative high throughput screen for small molecules that induce DNA re-replication in MCF 10a normal breast cells; Potency, µM (titrated, usually from 46.1 µM), without a hit: at the top dose activity, positive = re-replication, most hits filed as activators; hit rate 2.9% among 350,000; MCF 10A DNA re-replication, Hoechst nuclear intensity, 48 h; AID 624296, 2012; also: % of control where 0% means no effect; nearly all actives have a fitted effect of over 50% in size
Active calls of the source: *; i = inactive; ? = inconclusive; nt = no result shown; ! = not confirmed by another sample; [ ] = remark or other dose. Calls follow the shape of the dose curve; as a rule, active = well fitted curve in the direction sought with a large enough effect; inconclusive = small, poorly fitted or top-dose-only effect, or another doubt; inactive = no such curve, though single readings can be large; an effect the other way counts as inactive or inconclusive. Potency is read from the fitted curve at half-maximal effect.

SMILES	SW480 rereplic	HT1080NT lethal	KB-V1 MDR tox	KB-3-1 tox	HT1080 IDH1KD tx	MCF10A rereplic
O=S(=O)(c1ccccc1)N1CCC(O)(CSc2ccc(F)cc2)CC1	-2%	-10%	?	?	18µM*	?
Cc1[nH]c(=O)[nH]c(=O)c1Sc1ccccc1[N+](=O)[O-]	-3%	8%	i	i	17%	-4%
O=C(Nc1ccc(CN2CCOCC2)cc1)c1ccc(-c2ccc(Cl)cc2Cl)o1	?	15µM*	i	i	?	?
CC1=C(/C=C/C(C)=C\C=C\C(C)=C\C=C\C=C(C)\C=C\C=C(C)\C=C\C2=C(C)C[C@@H](O)CC2(C)C)C(C)(C)C[C@H](O)C1	12%	nt	nt	nt	nt	?
COc1ccc(NS(=O)(=O)c2cc(Br)cc3c2N(C(C)=O)CC3)cc1	6.5µM*	18µM*	9.2µM*	4.1µM*	12µM*	18µM*
CCOC(=O)c1c(NC(=O)c2ccc(Cl)s2)sc(C)c1C	?	0%	i	i	22%	?
CCN(CC)C(=S)NC(=O)c1cc(OC)c(OC)c(OC)c1	5%	23µM*	i	i	-11%	-7%
N#Cc1c(-n2ncnc2-c2ccc(Br)cc2)sc2c1CCCCC2	nt	nt	i	i	nt	nt
COC(=O)c1ccc(Cn2c(O)c(N=NC(N)=S)c3ccccc32)o1	23µM*	-2%	i	i	0%	1%
Cn1c(=O)c2c(SCC(=O)N3CCc4ccccc43)nc(-c3cccc(F)c3)nc2n(C)c1=O	nt	nt	i	i	nt	nt
Cc1oc2ccc(O)cc2c1C(=O)OC(C)C	4%	-3%	i	i	-19%	16%
O=C(c1cccs1)N1CCN(CCCc2ccccc2)CC1	-1%	27%	12µM*	i	-1%	12%
CN(C)c1ccc(CNC(=O)C2(C)Cc3c(-c4ccc(N(C)C)cc4)ccnc3O2)cc1 (stereo not given)	nt	?	i	?	?	nt
COc1ccc(CC(=O)N/N=C/c2c(C)n(C)c3ccccc23)cc1OC	15µM*	?	?	?	13µM*	7.3µM*
Cc1cc(C)c2c(n1)NCCC2	nt	nt	i	i	nt	nt
Cc1nnc(SCC(=O)N2c3ccccc3Sc3ccccc32)n1N	23µM*	-12%	i	i	2%[9.24 µM]	9.2µM*
CCn1ccc2cc(S(=O)(=O)N3CCC(C(=O)NCCc4ccc(SC)cc4)CC3)ccc21	nt	nt	i	i	nt	nt
CCCN1CNc2c(c(=O)[nH]c(=S)n2CCC(C)(C)C)C1	nt	-10%	nt	nt	-15%	nt
COc1cccc(C(C(=O)NC2CCCC2)N(C(=O)c2ccco2)c2ccccc2F)c1OC (stereo not given)	-4%	-6%	?	i	0%	-6%
Cc1cccc(N2CCN(C(=O)c3ccc(Cl)c(S(=O)(=O)N4CCc5ccccc5C4)c3)CC2)c1C	0%	1%	?	i	6%	4%
COC(=O)C1=C(C(=O)OC)[C@@H]2N(C)c3ccccc3[C@@]23C[C@@H](CO)N(C(=O)C2CCC2)C3=N1	-2%	9%	i	i	-2%	11%
CCOc1ccccc1NC(=O)c1cc(SC)ccc1Cl	18µM*	-20%	?	i	-22%	?

High-throughput results from PubChem BioAssay.
